# Assay results: PubChem BioAssay (EPA / NIEHS)
# Values joined by “and” are separate entries in the source; they are usually repeats but may differ in a detail not shown here. Equal values may be shown once. Where a structure was tested more than once in an assay, its records may differ in their call. Active and inactive are the calls of the source. The calls were made as follows: active = hit-call score of the fitted dose curve at least 0.9, where 1 is the maximum; inactive = score below 0.9.
# Experiment: CCTE_Shafer_MEA_acute_cross_correlation_HWHM: CCTE's Neural Acute Assay for Cross Correlation at Half Width at Half Maximum, Shafer Lab (AID 2284026)
# Method: CCTE_Shafer_MEA_acute assay is conducted using Axion Biosystems 48 well microelectrode array (MEA) plates and Maestro recording system. Each well of the MEA plate contains a grid of 16 microelectrodes embedded in the culture surface. Electrically active cells, such as neurons, can be cultured over the electrodes, and electrical activity in these cells can be recorded extracellularly. The spontaneous firing of neurons is captured from each electrode on a microsecond timescale providing both temporally and spatially precise data. […] The CCTE_Shafer_MEA_acute assay uses primary cultures of rat cortical neurons. As these cultures mature over time, neural networks develop functional activity and form cohesive networks in which electrical activity can be highly coordinated. Baseline 40-minute recordings are made on days post-plating 13 or 15, followed by a secondary 40-minute recording after chemical exposure.CCTE_Shafer_MEA_acute_cross_correlation_HWHM is a component of the CCTE_Shafer_MEA_acute assay. It measures the distance along the x-axis (phase lag) from the left half maximum height to the center of the cross-correlogram of action potential firing during a recording in a microelectrode array (MEA) using Axion Biosystems Maestro 768 channel amplifier with the AxIS adaptive spike detector. Smaller values indicate a narrower correlogram (greater synchrony). The recordings before and after chemical treatment are used to calculate a percent change in the half width at half maximum of the cross-correlogram in each well.Data from the assay component CCTE_Shafer_MEA_acute_cross_correlation_HWHM was analyzed into 1 assay endpoint. This assay endpoint, CCTE_Shafer_MEA_acute_cross_correlation_HWHM, was analyzed in the negative analysis fitting direction relative to DMSO as the negative control and baseline of activity. Using a type of functional reporter, gain or loss-of-signal activity can be used to understand electrical activity.
# Spontaneous activity in the cortical cultures was recorded using an Axion Biosystems Maestro 768 channel amplifier and Axion Integrated Studios (AxIS) v1.8 (or later) software. The amplifier recorded from all channels simultaneously (gain = 1200 x; sampling rate = 12.5 kHz/channel): raw signals were filtered with a Butterworth band-pass filter (300-5000 Hz), which filters out slower local field potentials leaving only fast potentials, i.e., "spikes", arising from extracellular currents associated with action potentials (Pine 2006; Wheeler and Nam 2011). On-line spike detection of filtered signals was conducted with the AxIS adaptive spike detector, using a threshold of 8x the root mean squared (rms) noise on each channel. Any electrodes with rms noise levels greater than 5 uV were grounded (e.g., no data were recorded). Once grounded, an electrode was grounded for the duration of the experiment. All recordings were conducted at 37 C. Wells were deemed usable if on the day of the exposure >/= 10 electrodes were active (defined as >/= 5 spikes/min). On DIV 13 or 15, a minimum of three wells from one cortical culture preparation were treated with each compound (0.03-40 uM). Prior to recording baseline activity, each mwMEA plate was placed in the Maestro at 37 C and allowed to sit for 20 min while firing rates stabilized. Baseline activity (40 min) was recorded before the addition of each compound. An additional 40 min of spontaneous activity was recorded in the presence of each compound. Changes in network parameters relative to baseline were assessed following compound treatment.
SMILES,outcome,AC50
CCCN(CCOc1c(Cl)cc(Cl)cc1Cl)C(=O)n1ccnc1,inactive,–
CC1(C)C(C=C(Cl)Cl)C1C(=O)OC(C#N)c1ccc(F)c(Oc2ccccc2)c1 (stereo not given),inactive,15 µM (active)
N#CN,inactive,–
O=C1c2ccccc2C(=O)N1SC(Cl)(Cl)Cl,inactive,–
O=C(O)CCCOc1ccc(Cl)cc1Cl,inactive,–
O=S(=O)(O)C(F)(F)C(F)(F)C(F)(F)C(F)(F)C(F)(F)C(F)(F)C(F)(F)C(F)(F)F,inactive,–
C[C@H]1[C@H](c2ccc(Cl)cc2)SC(=O)N1C(=O)NC1CCCCC1,–,23.5 µM (active)
CNC(=O)/C=C(\C)OP(=O)(OC)OC,inactive,–
CCC(C)Nc1c([N+](=O)[O-])cc(C(C)(C)C)cc1[N+](=O)[O-] (stereo not given),inactive,–
Clc1ccccc1-c1nnc(-c2ccccc2Cl)nn1,inactive,–
CNC(=O)CSP(=S)(OC)OC,inactive,–
CC(C)N(C(=O)COc1nnc(C(F)(F)F)s1)c1ccc(F)cc1,–,20 µM (active) and 10.9 µM (active)
CC(C)OC(=O)Nc1cccc(Cl)c1,–,20 µM (active)
O=S1OCC2C(CO1)C1(Cl)C(Cl)=C(Cl)C2(Cl)C1(Cl)Cl (stereo not given),inactive,19.8 µM (active)
N#Cc1c(Cl)c(Cl)c(Cl)c(C#N)c1Cl,inactive,–
CCCN(CCC)c1c([N+](=O)[O-])cc(C(F)(F)F)cc1[N+](=O)[O-],inactive,–
CC[C@H](C)[C@H]1O[C@]2(C=C[C@@H]1C)C[C@@H]1C[C@@H](C/C=C(\C)[C@@H](O[C@H]3C[C@H](OC)[C@@H](O[C@H]4C[C@H](OC)[C@@H](O)[C@H](C)O4)[C@H](C)O3)[C@@H](C)/C=C/C=C3\CO[C@@H]4[C@H](O)C(C)=C[C@@H](C(=O)O1)[C@]34O)O2 (tested in a mixture with another compound),–,0.0109 µM (active)
CCC(C)(C)C(=O)OC1=C(c2ccc(Cl)cc2Cl)C(=O)OC12CCCCC2,inactive,0.106 µM (active)
ClC1C(Cl)C(Cl)C(Cl)C(Cl)C1Cl (stereo not given),inactive,–
O=[N+]([O-])/N=C1\NCCN1Cc1ccc(Cl)nc1,inactive,–
Oc1cc(Cl)ccc1Oc1ccc(Cl)cc1Cl,–,20 µM (active)
COP(=S)(OC)Oc1ccc(SC)c(C)c1,–,31.2 µM (active)
